# PubChem BioAssay AID1645854 (Buhrlage Lab, Dana-Farber Cancer Institute and Novartis …, 2021)
# The whole screen tested about 47,000 compounds, of which about 140 (0.3%) were called active. Shown is part of a subset that was picked to be rich in actives. Values without a mark were called inactive. Cut-off read from the data, not from the text of the source: active = inhibition above about 30%; inactive = the rest.
# Target: Ubiquitin carboxyl-terminal hydrolase 7 (Homo sapiens) (UniProt Q93009)
# Sequence (Q93009 whole entry, looked up): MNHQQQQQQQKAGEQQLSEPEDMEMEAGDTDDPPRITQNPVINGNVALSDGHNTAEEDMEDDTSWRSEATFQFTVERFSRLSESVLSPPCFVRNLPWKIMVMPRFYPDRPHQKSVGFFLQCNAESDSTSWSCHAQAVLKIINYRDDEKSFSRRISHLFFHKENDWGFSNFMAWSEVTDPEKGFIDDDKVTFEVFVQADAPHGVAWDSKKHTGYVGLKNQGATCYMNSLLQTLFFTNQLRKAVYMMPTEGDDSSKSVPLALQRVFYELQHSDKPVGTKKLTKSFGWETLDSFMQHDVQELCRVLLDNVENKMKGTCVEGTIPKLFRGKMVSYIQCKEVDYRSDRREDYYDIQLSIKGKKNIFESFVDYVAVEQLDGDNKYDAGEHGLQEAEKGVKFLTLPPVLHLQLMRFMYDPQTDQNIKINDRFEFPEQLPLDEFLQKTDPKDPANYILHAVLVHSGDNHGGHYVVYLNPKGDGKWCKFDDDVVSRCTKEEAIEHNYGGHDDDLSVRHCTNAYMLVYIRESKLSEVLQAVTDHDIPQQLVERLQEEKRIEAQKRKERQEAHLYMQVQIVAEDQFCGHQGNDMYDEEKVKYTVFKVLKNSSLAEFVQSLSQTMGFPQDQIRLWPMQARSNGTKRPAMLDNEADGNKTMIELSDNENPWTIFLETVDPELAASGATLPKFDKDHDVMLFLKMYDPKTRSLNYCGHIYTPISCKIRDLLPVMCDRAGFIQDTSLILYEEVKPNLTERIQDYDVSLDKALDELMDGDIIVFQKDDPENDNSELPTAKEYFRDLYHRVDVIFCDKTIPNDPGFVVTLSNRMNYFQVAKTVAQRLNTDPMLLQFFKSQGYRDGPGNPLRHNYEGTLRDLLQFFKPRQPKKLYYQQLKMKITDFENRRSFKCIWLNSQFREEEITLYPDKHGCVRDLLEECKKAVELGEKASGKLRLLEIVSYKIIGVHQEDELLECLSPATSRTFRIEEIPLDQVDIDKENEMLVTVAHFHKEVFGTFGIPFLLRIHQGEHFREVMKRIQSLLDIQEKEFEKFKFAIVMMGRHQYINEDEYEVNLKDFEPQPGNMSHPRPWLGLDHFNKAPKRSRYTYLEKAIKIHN
# Assay: blocks human USP7 ubiquitin-rhodamine cleavage (AID 1645854)
# Conditions: purified USP7, Ub-rhodamine cleavage fluorescence; at 20 µM; active compounds read high
row,SMILES,inhibition
1,CCN(c1ccccc1)S(=O)(=O)c1ccc2c(c1)OC(C)CN2C(C)=O (centres undefined),-10.2%
2,Cc1nnc(-c2cnn(C)c2N)n1CC1CCCO1 (centres undefined),-0.964%
3,CC1(C)Cc2c(c(-c3ccco3)nc3sc4c(SCCCc5ccccc5)ncnc4c23)CO1,56.7% (active)
4,Cc1cc(C)nc(SCc2nnc(Nc3ccccc3)s2)n1,0.95%
5,COc1ccccc1NS(=O)(=O)c1ccc2c(c1)C(=O)N(C)c1ncccc1O2,2.84%
6,O=C1NC2(CCN(C(=O)Cc3ccc(F)cc3)CC2)N=C1c1ccc(Cl)cc1,-39.3%
7,O=S(=O)(Cc1noc(-c2ccc(OC(F)(F)F)cc2)n1)c1ccc(F)cc1,-2.05%
8,COc1ccc2[nH]c3c(c2c1)CCN1C(=O)CN(CCc2ccccc2)C(=O)C31C (centres undefined),4.73%
9,Cc1cc(-c2cnc(C)nc2C2CCN(C(=O)Cc3ccccc3F)CC2)on1,0.853%
10,CCOc1ccccc1C1C2=C(CC(C)(C)CC2=O)Nc2ccccc2N1C(=O)c1ccccc1 (centres undefined),-4.8%
11,Cc1csc(C2(NC(=O)Cc3cc(C)on3)CCCC2)n1,-8.11%
12,COc1ccc(C2CC(=O)n3nc(-c4cccc(C)c4)nc3S2)cc1 (centres undefined),0.741%
13,CC1=NOC(CNS(=O)(=O)c2cc(C)ccc2C)C1 (centres undefined),-0.759%
14,CCOC(=O)Nc1cc(C)nn1-c1ncnc2c1cnn2-c1ccc(F)cc1,0.0906%
15,CNc1nc(C2CCN(C(=O)c3ccc4c(c3)OCCO4)C2)nc2c1CN(C)CC2 (centres undefined),-10.6%
16,O=C(Nc1ccc(F)cc1)c1ccc(CN2CCOCC2)cc1,3.54%
17,COc1ccc(-c2cnc(N(C)C)nc2C2CCCCN2)cc1 (centres undefined),-4.92%
18,COc1cc2c(c(OC)c1OC)-c1ccc(N3CCN(Cc4ccccc4)CC3)c(=O)cc1[C@@H](NC(C)=O)CC2,-1.92%
19,C[C@H](NC(=O)[C@@H]1Cc2c([nH]c3ccccc23)C2c3ccccc3C(=O)N21)C(=O)NC1CC1 (some centres undefined),-18.8%
20,O=C(NCC1CC1)c1ccc2ccc(N3CCN(c4ncccn4)CC3)n2c1,-17.3%
21,CCCNC(=O)c1nc2c(o1)CN(CC1CC1)C2,0.464%
22,CCS(=O)(=O)N1CCC(c2nc(C)c(-c3ccnc(C)n3)s2)CC1,3.86%
23,Cn1cc(C2=CCN(S(=O)(=O)c3cccc4cccnc34)CC2)c2cccnc21,-2.34%
24,COc1ccc(-c2nnc(SCC(=O)c3cc(C)ccc3C)o2)cc1OC,9.96%
25,COc1ccc(C(=O)Nc2ccccc2N2CCOCC2)cc1S(=O)(=O)N(C)Cc1ccccc1,2.61%
26,Cc1cc(O)c2c(C)c(CC(=O)N3CCC[C@H]3C(=O)O)c(=O)oc2c1,0.928%
27,CN(Cc1ccccn1)C(=O)c1cc(-c2ccn(C)n2)n2ccccc12,-10.8%

row,SMILES,inhibition
1,Cc1cc(O)c(=O)cc2c1C[C@H]1CC(C)(C)/C=C/C[C@@]3(C)Oc4cc(=O)c(O)cc(C)c4C[C@@H]3C[C@H](O)[C@]1(C)O2,32.8% (active)
2,COc1ccc(C(=O)NC(C(=O)OCC(=O)c2ccc(C)cc2)C(C)C)cc1OC (centres undefined),3.56%
3,Cn1ccc(-c2cc(C(=O)NCCc3ccccn3)c3ccccn23)n1,0.582%
4,Cc1cn(C)c(C2CCCN2C(=O)c2cc(C)nc3onc(C)c23)n1 (centres undefined),-2.53%
5,CN(C)CCNC(=O)c1ccc2c(c1)nc1n2CCN(C2CCCCC2)C1=O,-3.11%
6,Cc1cccc(S(=O)(=O)N(CC(=O)N(C)Cc2ccccc2)Cc2ccccc2)c1,-0.03%
7,COC(=O)c1c(C)[nH]c(C(=O)C(C)OC(=O)c2cccc(F)c2)c1C (centres undefined),-2.46%
8,CNS(=O)(=O)c1ccc(CNC(=O)c2cc(-c3ccc(C)cc3)no2)cc1,4.58%
9,O=C(COc1ccccc1-c1nnc(-c2ccccc2)o1)Nc1cc(F)ccc1F,5.06%
10,O=C(O)COc1cc(O)c2c(=O)cc(-c3ccccc3)oc2c1,-6.31%
11,O=C(CC1(O)C(=O)N(CCc2ccccc2)c2ccc(Cl)cc21)c1ccc2c(c1)OCCO2 (centres undefined),5.91%
12,CC1CCc2c(sc3[nH]c(=O)c(C(=O)Nc4ccc(C(N)=O)cc4)c(O)c23)C1 (centres undefined),2.02%
13,CN1CCN(c2ccc(CNS(=O)(=O)c3cccc(F)c3)cc2)CC1,3.64%
14,c1cnc(N2CCC3(CCN(Cc4ccc5c(c4)OCO5)CC3)C2)nc1,6.59%
15,CC(C)n1ncc2c(C(=O)NCc3ccccc3CN(C)C)cc(C3CC3)nc21,-0.227%
16,Cc1ccc(-c2nc(Cn3nnc(C(=O)O)c3C)c(C)o2)cc1,1.5%
17,O=C(CCc1nc(-c2cccnc2)no1)Nc1cc(Cl)ccc1O,-16.2%
18,COc1ccc(-c2nc3ccccc3c3nnc(SCC(N)=O)n23)cc1,6.48%
19,Cc1csc2nc(COc3ccccc3NC(=O)c3ccccc3)cc(=O)n12,-2.52%
20,COc1ccccc1CN1C[C@@H]2C[C@@H](O)CN2C[C@@H]1Cc1ccccc1,-13%
21,COc1ccccc1CNc1ccc2c(cc1=O)[C@@H](NC(C)=O)CCc1cc(OC)c(OC)c(OC)c1-2,-13.3%
22,C/C=C(\C)C(=O)C(C)C1=CC(=O)C2=C(O[C@]3(C)CC[C@@H]4O[C@H](C(C)(C)O)CC[C@@]4(C)[C@@H]3C2)C1=O (some centres undefined),-44.6%
23,CN(Cc1ccccc1)Cc1cn[nH]c1-c1ccc(Cl)cc1,-24%
24,C=C1CCC2[C@](C)(CCC[C@]2(C)C(=O)OC)[C@H]1CCc1ccoc1/C=C/C(=O)O (some centres undefined),37.2% (active)
25,COc1ccc(OC)c(-c2cc(C(=O)N3C[C@@H]4C[C@@]5(C)[C@H](CCC[C@@H]35)N4)[nH]n2)c1,1.2%
26,COCCNc1nn2c(-c3ccc4ccccc4c3)cnc2s1,1.48%
27,O=C(C1CCC1)N1CCCC(c2nc(N3CCOCC3)ncc2-c2cccnc2)C1 (centres undefined),1.73%
